The whole screen tested about 5,500 compounds, of which about 2,000 (36%) were called active. Not shown: some 18% with an inconclusive outcome. Rule as the data show it: active = normalized growth mostly below about 0.91 (no sharp cut-off); inconclusive = no clear call, values can overlap the other calls; inactive = mostly above about 0.92. The list shows a part of the results.
Test: chemical genetic growth profiling, strain panel (AID 1159580);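 also: tested at 20 µM; growth read once vehicle control cultures reached saturation at 30 °C; 1 = growth at the plate median or of vehicle wells; lower values mean less growth of the strain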
Conditions: growth OD
[1] = S. cerevisiae deletion strains, locus YDL101C, strain DUN1, stronger effect = lower value
[2] = S. cerevisiae deletion strains, locus YHR030C, strain SLT2, stronger effect = lower value
[3] = S. cerevisiae deletion strains, locus YAL013W, strain DEP1, stronger effect = lower value
[4] = S. cerevisiae deletion strains, locus YBR229C, strain ROT2, stronger effect = lower value
[5] = S. cerevisiae deletion strains, locus YCL061C, strain MRC1, stronger effect = lower value
[6] = S. cerevisiae deletion strains, locus YDR150W, strain NUM1, stronger effect = lower value
[7] = S. cerevisiae deletion strains, locus YEL061C, strain CIN8, stronger effect = lower value
[8] = S. cerevisiae deletion strains, locus YGR078C, strain PAC10, stronger effect = lower value
[9] = S. cerevisiae deletion strains, locus YHR087W, strain rtc3, stronger effect = lower value
[10] = S. cerevisiae deletion strains, locus YJR043C, strain POL32, stronger effect = lower value
[11] = S. cerevisiae deletion strains, locus YJR075W, strain HOC1, stronger effect = lower value
[12] = S. cerevisiae deletion strains, locus YLR039C, strain RIC1, stronger effect = lower value
[13] = S. cerevisiae deletion strains, locus YLR058C, strain SHM2 (second series), stronger effect = lower value
[14] = S. cerevisiae deletion strains, locus YLR085C, strain ARP6, stronger effect = lower value
[15] = S. cerevisiae deletion strains, locus YLR262C, strain YPT6, stronger effect = lower value
[16] = S. cerevisiae deletion strains, locus YML094W, strain GIM5, stronger effect = lower value
[17] = S. cerevisiae deletion strains, locus YMR219W, strain ESC1, stronger effect = lower value
[18] = S. cerevisiae deletion strains, locus YMR263W, strain SAP30, stronger effect = lower value
[19] = S. cerevisiae deletion strains, locus YNL128W, strain TEP1, stronger effect = lower value
[20] = S. cerevisiae deletion strains, locus YNL153C, strain GIM3, stronger effect = lower value
[21] = S. cerevisiae deletion strains, locus YNL298W, strain CLA4 (second series), stronger effect = lower value
[22] = S. cerevisiae deletion strains, locus YNL322C, strain KRE1, stronger effect = lower value
[23] = S. cerevisiae deletion strains, locus YNR030W, strain Alg12, stronger effect = lower value
[24] = S. cerevisiae deletion strains, locus YOL006C, strain TOP1, stronger effect = lower value
[25] = S. cerevisiae deletion strains, locus YPL055C, strain LGE1, stronger effect = lower value
[26] = S. cerevisiae deletion strains, locus YPL241C, strain CIN2, stronger effect = lower value
[27] = S. cerevisiae deletion strains, locus YPR135W, strain CTF4, stronger effect = lower value
[28] = S. cerevisiae strains, strain wild type, stronger effect = lower value

Measured: normalized growth

O=C(N/C=C/c1ccsc1)Nc1cc(C(F)(F)F)cc(C(F)(F)F)c1
active: S. cerevisiae deletion strains, locus YDL214C, strain PRR2, stronger effect = lower value 0.643 | S. cerevisiae deletion strains, locus YDR477W, strain SNF1, stronger effect = lower value 0.61 | S. cerevisiae deletion strains, locus YER123W, strain YCK3, stronger effect = lower value 0.44 | S. cerevisiae deletion strains, locus YER133W, strain GLC7, stronger effect = lower value 0.63 | S. cerevisiae deletion strains, locus YFR019W, strain FAB1, stronger effect = lower value 0.639 | S. cerevisiae deletion strains, locus YGR040W, strain KSS1, stronger effect = lower value 0.613 | S. cerevisiae deletion strains, locus YGR052W, strain FMP48, stronger effect = lower value 0.33 | S. cerevisiae deletion strains, locus YGR092W, strain DBF2, stronger effect = lower value 0.254 | [2] 0.426 | S. cerevisiae deletion strains, locus YHR079C, strain IRE1, stronger effect = lower value 0.457 | S. cerevisiae deletion strains, locus YHR082C, strain KSP1, stronger effect = lower value 0.393 | S. cerevisiae deletion strains, locus YHR205W, strain SCH9, stronger effect = lower value 0.516 | S. cerevisiae deletion strains, locus YJL095W, strain BCK1, stronger effect = lower value 0.505 | S. cerevisiae deletion strains, locus YJL157C, strain FAR1, stronger effect = lower value 0.676 | S. cerevisiae deletion strains, locus YJR066W, strain TOR1 (second series), stronger effect = lower value 0.507 | S. cerevisiae deletion strains, locus YKL048C, strain ELM1, stronger effect = lower value 0.726 | S. cerevisiae deletion strains, locus YKL067W, strain YNK1, stronger effect = lower value 0.587 | S. cerevisiae deletion strains, locus YKL101W, strain HSL1, stronger effect = lower value 0.387 | S. cerevisiae deletion strains, locus YKL203C, strain TOR2, stronger effect = lower value 0.58 | S. cerevisiae deletion strains, locus YLR113W, strain HOG1, stronger effect = lower value 0.315 | S. cerevisiae deletion strains, locus YLR133W, strain CKI1, stronger effect = lower value 0.597 | S. cerevisiae deletion strains, locus YLR403W, strain SFP1, stronger effect = lower value 0.444 | S. cerevisiae deletion strains, locus YML070W, strain DAK1, stronger effect = lower value 0.361 | S. cerevisiae deletion strains, locus YMR205C, strain PFK2 (second series), stronger effect = lower value 0.672 | S. cerevisiae deletion strains, locus YNL020C, strain ARK1, stronger effect = lower value 0.541 | S. cerevisiae deletion strains, locus YNL183C, strain NPR1, stronger effect = lower value 0.309 | S. cerevisiae deletion strains, locus YNL307C, strain MCK1 (second series), stronger effect = lower value 0.41 | S. cerevisiae deletion strains, locus YOL136C, strain PFK27, stronger effect = lower value 0.555 | S. cerevisiae deletion strains, locus YOR231W, strain MKK1, stronger effect = lower value 0.507 | S. cerevisiae deletion strains, locus YPL031C, strain PHO85, stronger effect = lower value 0.417 | S. cerevisiae deletion strains, locus YPL153C, strain RAD53, stronger effect = lower value 0.345 | S. cerevisiae deletion strains, locus YPL204W, strain HRR25, stronger effect = lower value 0.434 | S. cerevisiae deletion strains, locus YPL256C, strain CLN2, stronger effect = lower value 0.444
inactive: S. cerevisiae deletion strains, locus YAR019C, strain CDC15, stronger effect = lower value 0.968 | S. cerevisiae deletion strains, locus YBL105C, strain PKC1, stronger effect = lower value 0.967 | S. cerevisiae deletion strains, locus YBR135W, strain CKS1, stronger effect = lower value 0.974 | S. cerevisiae deletion strains, locus YBR136W, strain MEC1, stronger effect = lower value 0.989 | S. cerevisiae deletion strains, locus YBR160W, strain CDC28, stronger effect = lower value 0.976 | S. cerevisiae deletion strains, locus YDL017W, strain CDC7, stronger effect = lower value 0.98 | S. cerevisiae deletion strains, locus YDL028C, strain MPS1, stronger effect = lower value 0.979 | [1] 0.995 | S. cerevisiae deletion strains, locus YDL108W, strain KIN28, stronger effect = lower value 0.987 | S. cerevisiae deletion strains, locus YDL132W, strain cdc53, stronger effect = lower value 0.983 | S. cerevisiae deletion strains, locus YDR052C, strain DBF4, stronger effect = lower value 0.98 | S. cerevisiae deletion strains, locus YDR054C, strain cdc34, stronger effect = lower value 0.958 | S. cerevisiae deletion strains, locus YDR226W, strain ADK1, stronger effect = lower value 0.98 | S. cerevisiae deletion strains, locus YFL009W, strain cdc4, stronger effect = lower value 0.977 | S. cerevisiae deletion strains, locus YFL029C, strain CAK1, stronger effect = lower value 0.98 | S. cerevisiae deletion strains, locus YFR003C, strain YPI1, stronger effect = lower value 0.979 | S. cerevisiae deletion strains, locus YFR028C, strain CDC14, stronger effect = lower value 0.97 | S. cerevisiae deletion strains, locus YIL147C, strain SLN1, stronger effect = lower value 0.981 | S. cerevisiae deletion strains, locus YJL128C, strain PBS2, stronger effect = lower value 0.873 | S. cerevisiae deletion strains, locus YJR016C, strain ILV3, stronger effect = lower value 0.977 | S. cerevisiae deletion strains, locus YJR066W, strain TOR1, stronger effect = lower value 0.507 | S. cerevisiae deletion strains, locus YKL193C, strain SDS22, stronger effect = lower value 0.979 | S. cerevisiae deletion strains, locus YMR001C, strain CDC5, stronger effect = lower value 0.976 | S. cerevisiae deletion strains, locus YMR277W, strain FCP1, stronger effect = lower value 0.966 | S. cerevisiae deletion strains, locus YNL006W, strain LST8, stronger effect = lower value 0.979 | S. cerevisiae deletion strains, locus YNL161W, strain CBK1, stronger effect = lower value 0.976 | S. cerevisiae deletion strains, locus YNL207W, strain RIO2, stronger effect = lower value 0.976 | S. cerevisiae deletion strains, locus YNL222W, strain SSU72, stronger effect = lower value 0.974 | S. cerevisiae deletion strains, locus YOL078W, strain AVO1, stronger effect = lower value 0.984 | S. cerevisiae deletion strains, locus YOR061W, strain CKA2, stronger effect = lower value 0.726 | S. cerevisiae deletion strains, locus YOR119C, strain RIO1, stronger effect = lower value 0.719 | S. cerevisiae deletion strains, locus YOR329C, strain SCD5, stronger effect = lower value 0.981 | S. cerevisiae deletion strains, locus YPL209C, strain IPL1, stronger effect = lower value 0.968 | S. cerevisiae deletion strains, locus YPR025C, strain CCL1, stronger effect = lower value 0.98 | S. cerevisiae deletion strains, locus YPR106W, strain ISR1, stronger effect = lower value 0.971 | S. cerevisiae deletion strains, locus YPR111W, strain DBF20, stronger effect = lower value 0.958 | S. cerevisiae deletion strains, strain NNK1, stronger effect = lower value 0.969 | S. cerevisiae deletion strains, strain TSCII, stronger effect = lower value 0.973

COc1ccc(NC(=O)c2cc(C(F)(F)F)cc(C(F)(F)F)c2)cn1
inactive: [3] 0.964 | [4] 0.938 | [5] 0.968 | [1] 0.928 | [6] 1.05 | [7] 0.942 | S. cerevisiae deletion strains, locus YGR229C, strain SMI1, stronger effect = lower value 0.959 | [2] 0.826 | [9] 0.925 | [10] 0.959 | [11] 0.893 | S. cerevisiae deletion strains, locus YKL190W, strain CNB1, stronger effect = lower value 0.947 | [14] 0.781 | [16] 0.927 | [17] 0.949 | [18] 0.98 | [19] 0.953 | [20] 0.983 | [21] 0.895 | [23] 0.9 | [24] 0.867 | [25] 0.963 | [26] 0.908 | [28] 0.931
active: [8] 0.92 | [12] 0.539 | [13] 0.926 | [15] 0.636 | [22] 0.938 | [27] 0.611

COc1cc(C(F)(F)F)cc(C(F)(F)F)c1C(=O)Nc1cc(C(F)(F)F)cc(C(F)(F)F)c1
inactive: [3] 1.03 | [4] 1.02 | [5] 1.02 | [1] 1.04 | [6] 1 | [7] 1.01 | [8] 1.01 | [2] 1.11 | [9] 1.04 | [10] 1.01 | [11] 1 | [12] 1.03 | [13] 0.998 | [14] 1.03 | [15] 1.01 | [16] 1.08 | [17] 1.01 | [18] 1.01 | S. cerevisiae deletion strains, locus YMR307W, strain GAS1, stronger effect = lower value 1.01 | [19] 1 | [20] 1.01 | [21] 1.03 | [22] 1.01 | [23] 1.03 | [24] 1.09 | [25] 1.07 | [26] 1.06 | [27] 1.1 | [28] 1.01

Reference: PubChem BioAssay AID1159580 (chemical genetic matrix, 2015)
